# How the values were obtained:
# Type in all cases: functional
# [1] = biological target: Solute carrier family 2, facilitated glucose transporter member 1 (Homo sapiens) (UniProt P11166); assay: ST_JUDE_LEISH: Cytotoxicity at 2uM final concentration against transgenic Leishmania Mexicana promastigotes LmGLUT1 that are glucose transport deficient and complemented with the human glucose transporter GLUT1. Activity is measured by DNA content using SYBR green in vitro
# [2] = biological target: Hexose transporter 1 (Plasmodium falciparum) (UniProt O97467); assay: ST_JUDE_LEISH: Cytotoxicity at 2uM final concentration against transgenic Leishmania Mexicana promastigotes LmPfHT that are glucose transport deficient and complemented with the Plasmodium falciparum hexose transporter. Activity is measured by DNA content using SYBR green in vitro
# [3] = biological target: Glucose transporter (Leishmania mexicana) (UniProt O61059); assay: ST_JUDE_LEISH: Cytotoxicity at 2uM final concentration against transgenic Leishmania Mexicana promastigotes LmGT2 that are glucose transport deficient and complemented with the L. Mexicana glucose transporter 2. Activity is measured by DNA content using SYBR green in vitro
# Sequence of Solute carrier family 2, facilitated glucose transporter member 1 (Homo sapiens) (P11166 whole entry): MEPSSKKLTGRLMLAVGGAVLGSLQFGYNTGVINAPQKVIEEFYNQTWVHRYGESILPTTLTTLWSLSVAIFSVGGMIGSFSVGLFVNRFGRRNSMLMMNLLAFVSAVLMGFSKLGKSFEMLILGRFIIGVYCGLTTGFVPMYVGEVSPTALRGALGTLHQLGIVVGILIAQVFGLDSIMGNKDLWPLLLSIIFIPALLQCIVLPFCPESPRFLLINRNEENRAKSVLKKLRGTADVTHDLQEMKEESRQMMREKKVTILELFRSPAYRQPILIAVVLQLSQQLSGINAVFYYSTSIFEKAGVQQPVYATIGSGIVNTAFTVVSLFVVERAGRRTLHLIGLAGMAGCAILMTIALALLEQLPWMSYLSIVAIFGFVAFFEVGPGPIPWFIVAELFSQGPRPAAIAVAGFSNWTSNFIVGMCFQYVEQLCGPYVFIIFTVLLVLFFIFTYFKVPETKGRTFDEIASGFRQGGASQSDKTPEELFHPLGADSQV
compound,measurement,setting,value
CCOc1ccc(C(C)NC(=O)Cc2ccccc2F)cc1OCC (stereo unspecified),inhibition,[1],3.49%
same,inhibition,[2],2.75%
same,inhibition,[3],-0.15%
O=C(Nc1cc(Cl)cc(Cl)c1)c1cc(Cl)c(=O)n(Cc2cccc(Cl)c2)c1,inhibition,[1],3.25%
same,inhibition,[2],-1.14%
same,inhibition,[3],-1.24%
Cc1ccc(Nc2cc(C)nn2-c2nc(C)cc(O)n2)cc1,inhibition,[1],75.4%
same,inhibition,[2],73.6%
same,inhibition,[3],67.6%
CCCNCc1ccc(-c2ccc(CN(CCOC)C(=O)c3nn(-c4ccccc4)nc3C)cc2)nc1,inhibition,[1],4.16%
same,inhibition,[2],1.87%
same,inhibition,[3],1%
O=C(Nc1ccc(Br)cc1)c1cc(Br)ccc1NS(=O)(=O)c1ccc(C(F)(F)F)cc1,inhibition,[1],0.82%
same,inhibition,[2],0.98%
same,inhibition,[3],0.46%
CS(=O)(=O)CCNC(=O)c1ccc(-c2cc3c(Nc4ccc5c(cnn5Cc5ccccc5)c4)ncnc3cn2)o1,inhibition,[1],3.86%
same,inhibition,[2],3.93%
same,inhibition,[3],4.93%
CCCN1CCN(CC(O)CNC(=O)Nc2ccc(Br)cc2)CC1 (stereo unspecified),inhibition,[1],3.68%
same,inhibition,[2],4.03%
same,inhibition,[3],3.09%
O=C(Cc1c[nH]cn1)Nc1ccc(-c2ccc(-c3nc4cc(F)ccc4[nH]3)cc2)cc1,inhibition,[1],1.05%
same,inhibition,[2],0.28%
same,inhibition,[3],-0.48%
N#Cc1cccc(C(=O)Nc2ccc(-c3cccc(CN4CCC(O)CC4)c3)cc2)c1,inhibition,[1],0.21%
same,inhibition,[2],0.35%
same,inhibition,[3],-0.04%
NCc1cccc(-c2cccc(CNC3CCN(Cc4ccccc4)CC3)c2)c1,inhibition,[1],6.06%
same,inhibition,[2],5.41%
same,inhibition,[3],-0.37%
O=C(/C=C/c1ccc(Cl)c(Cl)c1)N1CCC(CCCN2CCC(c3c[nH]c4ccccc34)CC2)CC1,inhibition,[1],70.7%
same,inhibition,[2],51.2%
same,inhibition,[3],-0.32%
COc1ccc2cc(-c3nc(-c4c(Cl)cccc4Cl)[nH]c3-c3ccnc(NCCCN4CCN(C)CC4)c3)ccc2c1,inhibition,[1],-1.11%
same,inhibition,[2],-1.01%
same,inhibition,[3],-5.14%

# Reference: ChEMBL document CHEMBL3433997, “St. Jude Leishmania screening dataset” (2016)
